Source: PubChem BioAssay AID1159580 (chemical genetic matrix, 2015)
Values joined by “and” are separate entries in the source; they are usually repeats but may differ in a detail not shown here. Equal values may be shown once. The campaign covered roughly 5,500 compounds. About 2,000 (36%) were called active. Not shown: some 18% with an inconclusive outcome. Cut-off read from the data, not from the text of the source: active = normalized growth mostly below about 0.91 (no sharp cut-off); inconclusive = no clear call, values can overlap the other calls; inactive = mostly above about 0.92. This is one part of the list.

Experiment: chemical genetic growth profiling, strain panel (AID 1159580);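 note: tested at 20 µM; growth read once vehicle control cultures reached saturation at 30 °C; 1 = growth at the plate median or of vehicle wells; lower values mean less growth of the strain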
Details: S. cerevisiae deletion strains, growth OD

Measured: normalized growth

CC(=O)N[C@@H](Cc1c[nH]c2ccccc12)C(=O)O
inactive: locus YAL013W, strain DEP1, hits give low values 1.01 | locus YAL021C, strain ccr4, hits give low values 0.991 | locus YAL026C, strain drs2, hits give low values 0.978 | locus YAL030W, strain snc1, hits give low values 0.999 | locus YBL061C, strain skt5, hits give low values 0.975 | locus YBR009C, strain hhf1, hits give low values 1.03 | locus YBR021W, strain FUR4, hits give low values 0.998 | locus YBR023C, strain chs3, hits give low values 0.996 | locus YBR171W, strain sec66, hits give low values 0.977 | locus YBR229C, strain ROT2, hits give low values 1 | locus YBR231C, strain swc5, hits give low values 0.981 | locus YBR279W, strain paf1, hits give low values 0.982 | locus YCL011C, strain gbp2, hits give low values 0.982 | locus YCL016C, strain dcc1, hits give low values 0.97 | locus YCL029C, strain bik1, hits give low values 1.03 | locus YCL061C, strain MRC1, hits give low values 0.991 | locus YCL069W, strain vba3, hits give low values 0.979 | locus YCR088W, strain abp1, hits give low values 0.992 | locus YDL005C, strain med2, hits give low values 0.971 | locus YDL035C, strain GPR1, hits give low values 1.01 | locus YDL040C, strain nat1, hits give low values 0.983 | locus YDL074C, strain BRE1, hits give low values 1.03 | locus YDL101C, strain DUN1, hits give low values 1.02 | locus YDL134C, strain PPH21, hits give low values 0.987 | locus YDL185W, strain tfp1, hits give low values 1.01 | locus YDL192W, strain arf1, hits give low values 1.01 | locus YDR001C, strain nth1, hits give low values 0.992 | locus YDR069C, strain doa4, hits give low values 0.998 | locus YDR101C, strain arx1, hits give low values 1.01 | locus YDR137W, strain rgp1, hits give low values 0.968 | locus YDR150W, strain NUM1, hits give low values 1 | locus YDR159W, strain sac3, hits give low values 1.01 | locus YDR162C, strain NBP2, hits give low values 1.01 | locus YDR195W, strain ref2 0.942 | locus YDR297W, strain sur2, hits give low values 0.994 | locus YDR318W, strain mcm21, hits give low values 1.02 | locus YDR334W, strain swr1, hits give low values 0.981 | locus YDR335W, strain msn5, hits give low values 0.987 | locus YDR388W, hits give low values 1.03 | locus YDR392W, strain spt3, hits give low values 0.988 | locus YDR502C, strain sam2, hits give low values 1.02 | locus YEL003W, strain gim4, hits give low values 0.986 | locus YEL037C, strain rad23, hits give low values 0.986 | locus YEL061C, strain CIN8 (second series), hits give low values 0.985 | locus YEL061C, strain CIN8, hits give low values 1 | locus YER015W, strain faa2, hits give low values 0.991 | locus YER016W, strain bim1, hits give low values 0.953 | locus YER110C, hits give low values 1.02 | locus YER111C, strain swi4, hits give low values 0.971 | locus YER155C, strain BEM2 (second series), hits give low values 0.982 | locus YER155C, strain BEM2, hits give low values 0.997 | locus YER167W, strain BCK2, hits give low values 1.01 | locus YFR010W, strain ubp6, hits give low values 1 | locus YGL078C, strain dbp3, hits give low values 1.01 | locus YGL086W, strain mad1, hits give low values 1.02 | locus YGL167C, strain pmr1, hits give low values 0.983 | locus YGL173C, strain kem1, hits give low values 0.985 | locus YGL227W, strain vid30, hits give low values 0.984 | locus YGL240W, strain doc1, hits give low values 1.02 | locus YGL248W, strain PDE1, hits give low values 1.04 | locus YGL253W, strain hxk2, hits give low values 0.979 | locus YGR078C, strain PAC10, hits give low values 1.01 | locus YGR135W, strain pre9, hits give low values 1.03 | locus YGR229C, strain SMI1, hits give low values 1.01 | locus YGR252W, strain gcn5, hits give low values 1.02 | locus YHR013C, strain ard1, hits give low values 0.952 | locus YHR027C, strain rpn1, hits give low values 0.976 | locus YHR030C, strain SLT2, hits give low values 1 and 0.996 | locus YHR079C, strain IRE1 (second series), hits give low values 1.02 | locus YHR079C, strain IRE1, hits give low values 0.987 | locus YHR094C, strain hxt1, hits give low values 1.01 | locus YHR129C, strain ARP1, hits give low values 1 | locus YHR142W, strain chs7, hits give low values 0.977 | locus YHR200W, strain rpn10, hits give low values 1.02 | locus YIL066C, strain RNR3, hits give low values 1 | locus YIL073C, strain SPO22, hits give low values 1.04 | locus YIL125W, strain kgd1, hits give low values 1.01 | locus YIR030C, strain dcg1, hits give low values 1.02 | locus YJL092W, strain hpr5, hits give low values 0.986 | locus YJL095W, strain BCK1 (second series), hits give low values 0.996 | locus YJL095W, strain BCK1, hits give low values 1.05 and 0.998 | locus YJL115W, strain asf1, hits give low values 0.978 | locus YJL129C, strain trk1, hits give low values 0.956 | locus YJL134W, strain LCB3, hits give low values 1.01 | locus YJL154C, strain vps35, hits give low values 0.968 | locus YJL164C, strain tpk1, hits give low values 0.988 | locus YJL166W, strain qcr8, hits give low values 1.01 | locus YJL168C, strain set2, hits give low values 1.02 | locus YJL187C, strain SWE1 (second series), hits give low values 1.01 | locus YJL187C, strain SWE1, hits give low values 0.987 | locus YJR043C, strain POL32, hits give low values 1.03 | locus YJR066W, strain TOR1, hits give low values 0.901
